Luc counter – counter-screen: inhibitors of Kinase-Glo firefly luciferase; 0.28% of 200,000 active; Potency, µM (top dose mostly 38.3 µM), without a hit: at the highest dose activity change, negative = inhibition, hits mostly inhibitors; Q27757; Kinase-Glo luciferase, ATP luminescence, 8 min; note: % is set by controls: 0 for no effect and ±100 for the full control effect; nearly all actives have a fitted effect of over 60% in size
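Compound is pinned into ATP-containing buffer (10 uM ATP, imidazole pH 7.2, 7 mM MgCl2). Kinase-Glo luciferase reagent is then added. Light output is recorded following an 8-min room-temperature incubation.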
NPC1 prom act – NPC1 promoter activation. Potency, µM (doses to about 9.22 µM), without a hit: top-dose activation, most hits filed as activators. 2.4% of 320,000 active. Huh7 NPC1 promoter luciferase reporter, 24 h; note: % of control where 0% means no effect; nearly all actives have a fitted effect of over 60% in size
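Luminescence from an NPC1 promoter-driven luciferase reporter in stably transfected Huh7 cells was measured after 24 h compound treatment at 37 °C, followed by 10 min ambient incubation with luciferase detection reagent.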
ELG1 genotoxic – genotoxicity induction in ELG1-luciferase HEK293T cells; 1.3% of 330,000 active; HEK293T ELG1-luciferase reporter, luminescence, 16 h; Potency, µM (titrated, usually from 46 µM), inactives show at the highest dose activity change, positive = activation, usual class: activators; note: % of control where 0% means no effect; nearly all actives have a fitted effect of over 60% in size
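Genotoxicity was scored as increased ELG1-luciferase reporter signal, measured by ONE-Glo luminescence (30 min, room temperature). Compound or vehicle exposure of the HEK293T reporter cells lasted 16 hr at 37°C.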
FLuc modulator – inhibits or activates purified firefly luciferase, miR-21 counter-screen; AID 588342; P08659; purified FLuc, Km substrates, luminescence inhibition; 6.9% of 360,000 active; Potency, µM (doses to about 57.5 µM), inactives show at the highest dose activity change, negative = inhibition, actives largely listed as inhibitors;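 note: plate controls were vehicle for no effect and reference inhibitor for full effect; nearly all actives have a fitted effect of over 55% in size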
Target sequence (P08659 whole entry, looked up): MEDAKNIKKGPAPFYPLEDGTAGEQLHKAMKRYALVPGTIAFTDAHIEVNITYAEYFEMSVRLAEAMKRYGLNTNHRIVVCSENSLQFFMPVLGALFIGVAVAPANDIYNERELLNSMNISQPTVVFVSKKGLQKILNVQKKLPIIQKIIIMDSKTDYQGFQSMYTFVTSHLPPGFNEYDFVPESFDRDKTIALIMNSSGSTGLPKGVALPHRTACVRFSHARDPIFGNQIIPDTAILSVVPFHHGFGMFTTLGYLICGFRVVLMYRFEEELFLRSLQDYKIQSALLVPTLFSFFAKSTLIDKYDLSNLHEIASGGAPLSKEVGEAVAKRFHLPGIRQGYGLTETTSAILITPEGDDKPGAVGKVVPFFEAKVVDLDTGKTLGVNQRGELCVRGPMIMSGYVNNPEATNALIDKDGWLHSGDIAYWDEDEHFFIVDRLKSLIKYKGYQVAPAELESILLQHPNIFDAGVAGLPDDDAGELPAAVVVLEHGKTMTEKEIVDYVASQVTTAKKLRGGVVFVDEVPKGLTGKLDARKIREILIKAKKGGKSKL
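Biochemical qHTS of compounds, final roughly 60 µM downward over six points, against 10 nM purified firefly luciferase using Km concentrations of substrates (10 uM D-luciferin, 10 uM ATP) in Tris acetate pH 7.5 buffer; luminescence output.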
Rab9 promoter act – activators of Rab9 promoter; Huh7 Rab9 promoter-luciferase reporter, luminescence, 24 h; Potency, µM (top dose mostly 9.22 µM), inactives show at the top dose activation, negative = inhibition, actives largely listed as activators; 2.8% of 320,000 active; note: % of control where 0% means no effect; nearly all actives have a fitted effect of over 60% in size
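Huh7 reporter line, Rab9 promoter upstream of luciferase. Compound exposure 24 h at 37 °C in reduced-serum medium with 10% FBS. Read-out: luminescence.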
SMN2 splice up – increases expression of the SMN2 splice variant; HEK293 SMN2-luciferase splicing reporter, luminescence, 30-36 h; Potency, µM (series often up to 46.1 µM), for the others: top-dose activity change, positive = activation, hits mostly activators; 2.8% of 210,000 active; AID 1458; note: % of control where 0% means no effect; nearly all actives have a fitted effect of over 55% in size
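HEK293 cells carry an SMN2 […]–luciferase reporter in which exon 7 inclusion puts luciferase in frame. Cells were plated 10-12 h before compound addition, then incubated 30-36 h at 37C. ONE-Glo luminescence was read; sodium butyrate at 4.5 mM final served as control.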
The depositor's hits bear a star; ? = inconclusive; · = not tested or not shown; [ ] = remark or other dose. Rows were chosen to be rich in hits. Some 7.5% of all compounds tested hit in one or more screens of this group. Calls come from the whole dose curve; as a rule, active = well fitted curve in the direction sought with a large enough effect; inconclusive = small, poorly fitted or top-dose-only effect, or another doubt; inactive = no such curve, though single readings can be large; an effect the other way counts as inactive or inconclusive. Potency is the fitted concentration of half-maximal effect.

SMILES	Luc counter	NPC1 prom act	ELG1 genotoxic	FLuc modulator	Rab9 promoter act	SMN2 splice up
Cc1c(NS(C)(=O)=O)cccc1-c1nc2cccnc2s1	·	?	-7%	17µM*	?	·
C1CCN(Cc2nnnn2CC2CCCO2)CC1 (stereo not given)	-7%	-3%	1%	-1%	-1%	25%
O=C(CSc1n[nH]c(-c2ccncc2)n1)NC1CCS(=O)(=O)C1 (stereo not given)	-4%	7%	-9%	-4%	-5%	7%
O=C(Nc1ncc([N+](=O)[O-])s1)c1ccco1	·	1.6µM*	2.6µM*	11µM*	1.1µM*	·
COc1ccc(/C=N\n2nnc3ccccc32)cc1	-28%	0.32µM*	?	0.19µM*	0.22µM*	0.79µM*
Cn1cc(/C=N\O)nc2c(=O)n(-c3ccccc3)c(=O)nc1-2	-1%	-1%	0%	-1%	-3%	8%
CSc1cccc(NC(=O)/C=C/c2ccccc2)c1	-2%	3.2µM*	13%	4.8µM*	2.2µM*	?
Nc1cc(-c2nn[nH]n2)ccc1F	0%	-4%	0%	-1%	6%	-14%
Cc1ccc(OC(=O)c2ccc3c(=O)n4c(nc3c2)CCC4)cc1	·	-8%	6%	6µM*	-7%	·
CC(C)c1ccc(NC(=O)c2cc(Br)ccc2Br)cc1	-2%	14%	3%	?	14%	4%
CCOC(=O)CSC1=NC(=O)/C(=C/c2ccc(Br)cc2)S1	·	-5%	?	15µM*	-9%	·
O=C(COC(=O)c1cccc([N+](=O)[O-])c1)NCc1cccs1	1%	0%	3%	4%	4%	-2%
CC(=O)NC1Sc2ccccc2N=C1c1ccccc1 (stereo not given)	-29%	?	13µM*	12µM*	?	?
c1cc(CSc2nnc(-c3ccc4c(c3)OCO4)o2)ccn1	0%	2.5µM*	12%	?	2.5µM*	6%
COc1cccc(NC(=O)c2ccc3snnc3c2)c1	-12%	?	16%	19µM*	?	?
Cc1ccc(S(=O)(=O)C(CNS(=O)(=O)c2cc(F)ccc2F)c2cccs2)cc1 (stereo not given)	·	·	·	-14%	·	·
Cc1cc(OCC(=O)N(C)Cc2ccccc2)ccc1Cl	·	?	14%	15µM*	4.5µM*	·
Cc1ccccc1CN1c2ccccc2-c2nc(SCC(=O)c3ccccc3)ncc2S1(=O)=O	·	·	·	0%	·	·
CC1=NN(c2ccc(C(=O)O)cc2)C(=O)/C1=C/c1ccc(-c2ccccc2F)o1	·	-5%	11%	4.8µM*	5%	·
COc1cccc(/C=C/C(=O)NNC(=O)c2ccncc2)c1OC	·	5%	5%	21µM*	8%	·
O=C1CCCCC1Sc1nnc(Nc2ccccc2)s1 (stereo not given)	-2%	2.5µM*	?	19µM*	3.2µM*	10µM*
COCC(C)n1c(C)cc(C(=O)COC(=O)c2ccc3c(c2)NC(=O)CS3)c1C (stereo not given)	0%	1%	-4%	?	-1%	-25%
C/C(=C\C(=O)c1ccccc1)Nc1ccc(Br)c(Cl)c1	-2%	24%	13%	21µM*	?	-2%
Cc1cc(C)c(C)c(S(=O)(=O)N2CCN(C(=O)CNC(=O)c3ccco3)CC2)c1C	·	-5%	-1%	·	-2%	·
CSc1ccc(CCNC(=O)c2sc3ncccc3c2-n2cccc2)cc1	·	·	·	-3%	·	·
SMILES	Luc counter	NPC1 prom act	ELG1 genotoxic	FLuc modulator	Rab9 promoter act	SMN2 splice up
CC(C)(C)c1ccc(OCC(=O)Nc2ccncc2)cc1	·	-2%	-6%	6µM*	1%	·
Cc1ccsc1/C=N/NC(=O)c1ccccn1	?	2µM*	?	8.5µM*	2.5µM*	11µM*
CCN(CC)CCCNC(=O)c1cc(Nc2ccc(OC)cc2)nc2ccccc12	·	-5%	-2%	-11%	1%[1.84 µM]	·
O=C(COC(=O)c1ccc[nH]c1=O)NC1CCCc2ccccc21 (stereo not given)	·	-2%	0%	-1%	1%	·
CC(C)(C)c1ccc(-c2nc(C=O)c3ccccn23)cc1	0%	2%	1%	15µM*	4%	-14%
CN(CC1CCCN(CCc2ccccc2F)C1)C(=O)c1ccoc1 (stereo not given)	·	-4%	-1%	4%	-2%	·
Cc1cccc(C(=O)Nc2ccccc2C(=O)Nc2ccc(C(=O)O)cc2)c1	·	-3%	9%	6.7µM*	9%	·
COc1ccc(C(=O)Nc2cccc(/C=C(\CCC(=O)O)c3nc4ccccc4s3)c2)cc1	·	3.2µM*	0%	9.5µM*	?	·
CC1CCC(NC(=O)c2cc3ccccc3cc2O)CC1 (stereo not given)	·	?	13%	5.4µM*	2.2µM*	·
O=C(N/N=C/c1ccccc1Cl)c1cccc(F)c1	-26%	2.5µM*	?	4.8µM*	2µM*	22µM*
Cc1ccc(C(=O)Nc2ccc(O)cc2C(=O)O)cc1	17%	-4%	-5%	11µM*	-1%	-3%
CCc1sc(C(=O)Nc2ccc(F)cc2C)cc1C	·	10%	15%	?	21%	·
C=CCSc1nnc(-c2ccc([N+](=O)[O-])cc2)o1	1%	3.5µM*	?	17µM*	4µM*	?
CCC(C)(C)NC(=O)/C=C/c1cnc2ccccc2n1	1%	29%	?	11µM*	?	?
O=C1CCCC/C1=C\Nc1ccc(C(=O)O)c(O)c1	·	29%	16%	11µM*	?	·
O=C(Nc1ccccn1)C(=O)Nc1ccccn1	·	1.4µM*	4.6µM*	5.4µM*	1.3µM*	·
CN(C)c1ccc(NC(=O)CSC2=Nc3ccccc3C3=NC(CC(=O)NCc4ccccc4)C(=O)N23)cc1 (stereo not given)	·	·	·	0%	·	·
CCC(Cc1ccccc1)NC(=O)Cn1ncc2c3ccccc3n(Cc3ccccc3)c2c1=O (stereo not given)	·	·	·	6%	·	0%
COc1ccc(N2C(=O)CS(=O)(=O)C23C(=O)N(Cc2ccc(F)cc2)c2ccc(C)cc23)cc1 (stereo not given)	·	·	·	3%	·	·
CCn1c(CN2CCOCC2)nnc1SCC(=O)Nc1ccc(C(C)=O)cc1	·	3%	0%	-3%	5%	·
CCOC(=O)c1ccccc1NC(=O)c1ccc2c(=O)n3c(nc2c1)CCCCC3	-1%	0%	-6%	?	-4%	-22%
O=C1OCCC1Sc1nc2ccccc2s1 (stereo not given)	2%	-4%	1%	0%	-4%	8%
O=C(CCc1nnc(Cc2c[nH]c3ccccc23)o1)NC1CCCC1	3%	-8%	0%	4%	-3%	·
CCc1ccc(C(=O)Nc2cccc(-c3nn[nH]n3)c2)s1	·	2%	0%	1.5µM*	23%	·
O=C(COc1ncnc2ccccc12)c1ccc2c(c1)OCCO2	·	1.1µM*	?	4.8µM*	1.1µM*	·

Source: PubChem
